29 compounds from PubChem BioAssay AID1494157 (National Center for Advancing Translational Sciences (NCATS), 2020) can be followed below.

Results filed as inconclusive are left out. Activity calls are given as the source filed them. The call rests on the fitted dose curve.

The nature of this assay: Confirmatory qHTS for inhibitors of MERS-S pseudo-typed particle cell entry. Conditions: MERS-S pseudotyped particle entry, luciferase reporter; series mostly up to 57.1 µM; activity change, negative = inhibition: at the top concentration. A general note: Quantitative high-throughput screening tests each substance at several concentrations.
As to `N#CC(c1ccc(Cl)cc1)c1c(Cl)cc(-n2ncc(=O)[nH]c2=O)cc1Cl` (centres undefined), the Potency is 7.64 µM (active).

With `COc1cc2nccc(Oc3ccc(NC(=O)NC4CC4)c(Cl)c3)c2cc1C(N)=O`, the Potency is 17.1 µM (active).

For the compound `COc1cccc2c1C(=O)c1c(O)c3c(c(O)c1C2=O)C[C@@](O)(C(=O)CO)C[C@@H]3O[C@H]1C[C@H](N)[C@H](OC2CCCCO2)[C@H](C)O1` (some centres undefined), the “activity change, negative = inhibition” value was -19.3% (inactive).

With `CCN(CC)CCNC(=O)c1c(C)[nH]c(/C=C2\C(=O)Nc3ccc(F)cc32)c1C`, the Potency is 4.29 µM (active).

In the case of `COC(=O)C[C@](O)(CCCC(C)(C)O)C(=O)O[C@@H]1C(OC)=C[C@]23CCCN2CCc2cc4c(cc2[C@H]13)OCO4`, the Potency was 0.607 µM (active).

In the case of `CNCCCC12CCC(c3ccccc31)c1ccccc12`, the Potency is 21.5 µM (active).

Regarding `C=C1c2c(Cl)ccc(O)c2C(O)=C2C(=O)[C@@]3(O)C(O)=C(C(N)=O)C(=O)[C@@H](N(C)C)[C@@H]3[C@@H](O)[C@H]12`, the Potency was 19.2 µM (active).

With `CC(C)OC(=O)OCOP(=O)(CO[C@H](C)Cn1cnc2c(N)ncnc21)OCOC(=O)OC(C)C`, the Potency is 0.0192 µM (active).

For the compound `CCn1cc(C(=O)O)c(=O)c2cc(F)c(N3CCNC(C)C3)c(F)c21` (centres undefined), the “activity change, negative = inhibition” value is 0% (inactive).

Consider `O=C1c2c(O)ccc(O)c2C(=O)c2c(NCCNCCO)ccc(NCCNCCO)c21`, for which the Potency was 0.961 µM (active).

Regarding `Cc1oncc1C(=O)Nc1ccc(C(F)(F)F)cc1`, the “activity change, negative = inhibition” value was 0% (inactive).

Turning to `NCCNc1ccc(NCCN)c2c1C(=O)c1ccncc1C2=O`, the Potency was 19.2 µM (active).

On to `CC(=O)Oc1ccccc1C(=O)Nc1ncc([N+](=O)[O-])s1`, for which the Potency was 10.8 µM (active).

On to `COc1ccc2cc1Oc1ccc(cc1)C[C@H]1c3c(cc4c(c3Oc3cc5c(cc3OC)CCN(C)[C@@H]5C2)OCO4)CCN1C`, for which the Potency was 1.71 µM (active).

Take `CN1CCC[C@@H]1CCO[C@](C)(c1ccccc1)c1ccc(Cl)cc1`: the Potency was 7.64 µM (active).

For the compound `COc1cccc2c1C(=O)c1c(O)c3c(c(O)c1C2=O)C[C@@](O)(C(=O)CO)CC3OC1CC(N2CCOC(OC)C2)C(O)C(C)O1` (some centres undefined), the Potency was 0.215 µM (active).

As for `CCCCN=C(N)N=C(N)N`, the “activity change, negative = inhibition” value was 0% (inactive).

On to `COc1cc2c(cc1Cc1cccc(Cl)c1F)c(=O)c(C(=O)O)cn2[C@H](CO)C(C)C`, for which the Potency was 0.304 µM (active).

For the compound `O=C(Nc1ccc([N+](=O)[O-])cc1Cl)c1cc(Cl)ccc1O`, the Potency is 0.857 µM (active).

Turning to `CN(C)CCOC(c1ccccc1)c1ccc(Br)cc1` (centres undefined), the Potency is 17.1 µM (active).

Turning to `c1ccc2c(c1)Sc1ccccc1N2CC1CN2CCC1CC2` (centres undefined), the Potency was 12.1 µM (active).

Take `Cc1nnc2n1-c1sc(CCc3ccc(CC(C)C)cc3)cc1C(c1ccccc1Cl)=NC2C` (centres undefined): the Potency was 27.1 µM (active).

In the case of `O=C1CCc2ccc(OCCCCN3CCN(c4cccc(Cl)c4Cl)CC3)cc2N1`, the Potency is 12.1 µM (active).

Regarding `C=CC1(C)CC(=O)C2(O)C(C)(O1)C(OC(C)=O)C(OC(=O)CCN(C)C)C1C(C)(C)CCC(O)C12C` (centres undefined), the “activity change, negative = inhibition” value was 0% (inactive).

Take `Cc1nnc(C(=O)NC(C)(C)c2nc(C(=O)NCc3ccc(F)cc3)c(O)c(=O)n2C)o1`: the Potency was 0.0043 µM (active).

On to `CCN(CC)Cc1cc(Nc2ccnc3cc(Cl)ccc23)ccc1O`, for which the Potency is 9.61 µM (active).

As for `Nc1nc(Cl)nc2c1ncn2C1CC(O)C(CO)O1` (centres undefined), the Potency was 12.1 µM (active).

As to `C/C=C(/C)C(=O)O[C@H]1C(C)=CC23C(=O)C(C=C(CO)[C@@H](O)[C@]12O)[C@H]1[C@@H](C[C@H]3C)C1(C)C` (some centres undefined), the “activity change, negative = inhibition” value was -20.2% (inactive).

`Cc1cn([C@H]2C[C@H](N=[N+]=[N-])[C@@H](CO)O2)c(=O)[nH]c1=O`: the Potency is 0.242 µM (active).
